Results from the supplement of paper PMC6992640.
± gives the standard deviation of the averaged measurements.

These molecules were tested on HCI09 (cells of a triple-negative luminal androgen receptor type breast cancer xenograft) (assay: cell viability (% of vehicle); higher = less cytotoxic). Conditions: 10 µM; 72 h.
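Note: PDX cells carrying CMV promoter-driven luciferase, viability read as total photon flux per second by IVIS imaging following D-luciferin, vehicle control 0.1% DMSO.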

For COc1ccc(C=Cc2cc(OC)c(OC)c(OC)c2)cc1OP(=O)([O-])[O-].[Na+].[Na+] [Fosbretabulin (Combretastatin A4 Phosphate (CA4P)) Disodium], which cell viability is on record?
Its cell viability is 110 ± 35.

For COC(=O)NC(C(=O)NC(Cc1ccccc1)C(O)CN(Cc1ccc(-c2ccccn2)cc1)NC(=O)C(NC(=O)OC)C(C)(C)C)C(C)(C)C.O=S(=O)(O)O (configuration not stated), which cell viability is on record?
The cell viability was 74.8 ± 2.8.

How did the cell viability turn out when NC(=O)N1CCC(CC(=O)N2CCC(C3c4ncc(Br)cc4CCc4cc(Cl)cc(Br)c43)CC2)CC1 (configuration not stated) [Lonafarnib] was run?
The cell viability was 12.8 ± 2.5.

With C#C[C@]1(O)CC[C@H]2[C@@H]3CCC4=CCCC[C@@H]4[C@H]3C(=C)C[C@@]21CC [Desogestrel] as the molecule, how does the cell viability read?
The cell viability was 81 ± 11.

Each molecule was assayed on HCI11 (cells of an ER-positive luminal breast cancer xenograft) in the same assay as above. Conditions: 10 µM; 72 h.

With Cc1ccc(-n2[nH]c(C)c(NN=C3C=CC=C(c4cccc(C(=O)O)c4)C3=O)c2=O)cc1C.NCCO.NCCO [Eltrombopag Olamine] as the molecule, how does the cell viability read?
The cell viability was 71.

For CCN1CCN(c2cc3c(cc2F)c(=O)c(C(=O)O)cn3C2CC2)CC1 [Enrofloxacin], which cell viability is on record?
Its cell viability is 91.8.

Which cell viability does the source give for C[N+]1(C)C2CCC1CC(OC(=O)C(O)c1ccccc1)C2.[Br-] (configuration not stated) [Homatropine Methylbromide] here?
Its cell viability is 85.9.

COc1ccc(C2CNC(=O)C2)cc1OC1CCCC1 (stereo not drawn) [S- (+)-Rolipram] was tested. Which cell viability did it give?
The cell viability was 121.

Which cell viability does the source give for CO[C@H]1/C=C/O[C@@]2(C)Oc3c(C)c(O)c4c(O)c(c5c(nc6cc(C)ccn65)c4c3C2=O)NC(=O)/C(C)=C\C=C\[C@H](C)[C@H](O)[C@@H](C)[C@H](O)[C@@H](C)[C@H](OC(C)=O)[C@@H]1C [Rifaximin (Xifaxan)] here?
The cell viability was 98.8.

For CS(=O)(=O)N1CCN(Cc2cc3nc(-c4cccc5[nH]ncc45)nc(N4CCOCC4)c3s2)CC1, which cell viability is on record?
The cell viability was 114.

With O=C(O)C1=COC(OC2OC(CO)C(O)C(O)C2O)C2C(CO)=CCC12 (configuration not stated) [Geniposidic acid] as the molecule, how does the cell viability read?
Its cell viability is 95.6.

Which cell viability does the source give for CCC(CC)C(NC(C)=O)C1C(N=C(N)N)CC(C(=O)O)C1O (configuration not stated) [Peramivir] here?
The cell viability was 98.

CC(C)NCC(O)c1ccc(NS(C)(=O)=O)cc1.Cl (configuration not stated) [Sotalol hydrochloride] was tested. Which cell viability did it give?
Its cell viability is 111.

For Cc1cc(NS(=O)(=O)c2ccc(N)cc2)no1 [Sulfamethoxazole], which cell viability is on record?
Its cell viability is 95.4.

How did the cell viability turn out when CC(C)(O)c1ccccc1CCC(SCC1(CC(=O)[O-])CC1)c1cccc(C=Cc2ccc3ccc(Cl)cc3n2)c1.[Na+] (configuration not stated) [Montelukast Sodium] was run?
The cell viability was 103.

How did the cell viability turn out when CCC(C)C(=O)OC1CC(C)C=C2C=CC(C)C(CCC3CC(O)CC(=O)O3)C21 (configuration not stated) [Lovastatin] was run?
Its cell viability is 181.

With Nc1nc(Cl)nc2c1ncn2C1OC(CO)C(O)C1F (configuration not stated) [Clofarabine] as the molecule, how does the cell viability read?
The cell viability was 126.

How did the cell viability turn out when CC(=O)[N-]S(=O)(=O)c1ccc(N)cc1.[Na+] [Sulfacetamide Sodium] was run?
Its cell viability is 104.

Cc1cccc(C)c1NC(=O)C1CCCCN1C.Cl (configuration not stated) [Mepivacaine HCl] was tested. Which cell viability did it give?
Its cell viability is 96.2.

How did the cell viability turn out when Cc1onc(-c2ccccc2Cl)c1C(=O)NC1C(=O)N2C1SC(C)(C)C2C(=O)[O-].O.[Na+] (configuration not stated) [Cloxacillin Sodium] was run?
Its cell viability is 134.

How did the cell viability turn out when CN1CCC(=C2c3ccccc3C=Cc3ccccc32)CC1.Cl [Cyproheptadine hydrochloride] was run?
Its cell viability is 95.8.

Which cell viability does the source give for NCCCCC(NC(CCc1ccccc1)C(=O)O)C(=O)N1CCCC1C(=O)O.O.O (configuration not stated) [Lisinopril dihydrate] here?
The cell viability was 113.

Which cell viability does the source give for NC(=O)C1CCCc2c1[nH]c1ccc(Cl)cc21 (configuration not stated) here?
Its cell viability is 128.

With CC(=O)O[C@@]12CO[C@@H]1C[C@H](O)[C@@]1(C)C(=O)[C@H](O)C3=C(C)[C@@H](OC(=O)[C@H](O)[C@@H](NC(=O)OC(C)(C)C)c4ccccc4)C[C@@](O)([C@@H](OC(=O)c4ccccc4)[C@H]21)C3(C)C [Docetaxel] as the molecule, how does the cell viability read?
Its cell viability is 124.

Which cell viability does the source give for COc1c(C)c2c(c(O)c1CC=C(C)CCC(=O)O)C(=O)OC2 [Mycophenolic acid] here?
Its cell viability is 75.1.

How did the cell viability turn out when CC(=O)N1CCN(c2ccc(OCC3COC(Cn4ccnc4)(c4ccc(Cl)cc4Cl)O3)cc2)CC1 (single isomer, unassigned; (+)) [(+)-Ketoconazole] was run?
The cell viability was 87.9.

CC1COc2c(N3CCN(C)CC3)c(F)cc3c(=O)c(C(=O)O)cn1c23 (configuration not stated) [Ofloxacin] was tested. Which cell viability did it give?
The cell viability was 86.6.
